# Assay outcomes as filed in PubChem BioAssay.
# Hsp90 block = displaces geldanamycin probe from tumor Hsp90 | P07900 | NCI-N417 lysate Hsp90, Cy3B-geldanamycin FP displacement | inhibition, % at 30 µM | hit rate 0.35% among 64,000 | AID 429;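 active = inhibition above 50%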;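 note: 0% = tracer plus lysate wells and 100% = tracer alone without lysate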
# Her2 expr inh = Her2 kinase expression inhibition. SKBR-3 HER2 protein level, AlphaScreen, 18-24 h; stronger effect = lower value. HER2 level % of control, % at 10 µM. hit rate 0.69% among 65,000. AID 645;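 active = HER2 level under 5% of the carrier-only control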;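 note: 100% = DMSO carrier and 0% = 500 nM PU-H71 HSP90 inhibitor; lower value means stronger loss of Her2 protein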
# TNAP act DEA = activators of human TNAP at intermediate phosphate acceptor. P05186. purified TNAP, CDP-star luminescence, 100 mM DEA, 30 min; stronger effect = higher value; scale: 0 levamisole-inhibited, 1 vehicle-only enzyme. activation factor at 20 µM. 64,000 tested, under 10 active. AID 813;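 active = activation factor of at least 2 at 20 µM, relative to controls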
# BAP1 block = blocks human BAP1 ubiquitin-AMC hydrolysis | Q92560 | recombinant BAP1, Ub-AMC hydrolysis fluorescence kinetic; stronger effect = lower value | activity remaining (% of control), % at 20 µM | hit rate 0.48% among 72,000 | AID 436;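 active = activity remaining at or below 50% of control, provided the compound also passes the data quality filters; inactive = the rest, including low values that fail the filters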;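 note: 100% = DMSO wells rate and 0% = substrate alone blank rate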
# SK-BR-3 tox 24h = SK-BR-3 proliferation inhibitors; SK-BR-3 viability, CellTiter-Glo ATP luminescence, 24 h; stronger effect = lower value; hit rate 0.47% among 41,000; viability, % at 10 µM;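 active = viability at or below the median of all test compounds minus 3 SD, in both replicates if run twice, cut at about 45% in these data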;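 note: 100% = median untreated cell wells and 0% = median positive control drug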
# S1P1 ag pot = agonists and agonism potentiators of human S1P1 receptor; P21453; S1P1 CRE-bla cells, forskolin, beta-lactamase FRET, potentiator mode; S1P1 agonist co-added at EC20, 2 nM; 100% = saturating reference agonist, 0% = basal; activation, % at 9.5 µM; hit rate 0.57% among 56,000; AID 449;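 active = activation above a cutoff set at the mean activation of all tested compounds plus 3 SD, cut at about 54% in these data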;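 note: forskolin at 4 µM as EC80 and the EC20 agonist is SEW2871; 100% = SEW2871 at its EC100 plus forskolin at EC80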
# Target sequence (P21453 whole entry, looked up): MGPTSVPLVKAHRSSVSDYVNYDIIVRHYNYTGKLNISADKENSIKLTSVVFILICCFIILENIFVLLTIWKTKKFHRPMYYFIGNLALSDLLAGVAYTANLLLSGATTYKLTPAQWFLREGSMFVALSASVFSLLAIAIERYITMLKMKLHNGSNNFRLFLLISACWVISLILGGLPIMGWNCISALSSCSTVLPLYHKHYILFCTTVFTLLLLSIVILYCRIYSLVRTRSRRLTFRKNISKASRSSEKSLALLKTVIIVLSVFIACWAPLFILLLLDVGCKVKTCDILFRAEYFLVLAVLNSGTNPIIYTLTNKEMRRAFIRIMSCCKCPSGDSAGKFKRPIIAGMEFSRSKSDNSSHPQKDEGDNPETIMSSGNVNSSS
# * = called active by the depositor; . = no result shown. Most compounds without a hit are left out; they make up all but 1.9% or so of the library.
SMILES,Hsp90 block,Her2 expr inh,TNAP act DEA,BAP1 block,SK-BR-3 tox 24h,S1P1 ag pot
Cc1ccccc1-c1nnc(SCc2ccccc2F)o1,-1,83,0.9,100,86,89*
COc1ccc(-c2cn3c(C)c(C(=O)N4CCc5ccccc5C4)sc3n2)cc1,-2,97,1.1,46*,.,14
Cc1cc(-c2ccccc2C(=O)O)on1,1,98,0.9,105,134,-5
CC1Cc2cc(-c3csc(NC(=O)Cc4cccs4)n3)ccc2N1S(C)(=O)=O (stereo unspecified),-5,79,1,.,118,57*
COc1ccc2c(=O)c(-c3ccc4c(c3)OCCCO4)c(C)oc2c1,.,.,.,115,.,.
COc1ccc(OC)c(C(=O)c2coc3ccc(O)cc23)c1,-2,68,0.9,91,.,7
O=C(Nc1ccc(Cl)c(Cl)c1)N(Cc1cccnc1)Cc1ccco1,-2,120,0.9,106,.,18
O=S(=O)(NCc1ccncc1)c1ccc(Br)s1,0,133,0.9,158,93,110*
COc1ccccc1C(=O)N1CCN(c2cccc(Cl)c2)CC1,.,41,0.9,.,40*,.
N#Cc1nc(-c2cccc3ccccc23)oc1NCCN1CCOCC1,-7,138,0.9,.,97,-16
Nc1nc2n(n1)C(c1cccs1)CC(c1ccc(Br)cc1)N2 (stereo unspecified),2,-20*,0.9,98,134,8
Cc1cc(C)nc(N2CCN(c3nnnn3-c3ccccc3)CC2)n1,-1,92,0.9,100,86,15
O=C(OCC(=O)N1CCc2ccccc21)c1cccnc1,0,87,0.9,98,41*,-2
O=C(COc1ccc(-c2ccccc2)cc1)N1CCN(C(=O)c2cccnc2)CC1,92*,69,0.9,92,.,3
O=C(c1cc(-c2ccncc2)nc2ccc(Br)cc12)N1CCN(c2ccccn2)CC1,137*,37,0.9,65,69,-6
O=C(c1cc2ccccc2o1)c1cccs1,4,59,0.8,86,92,-4
C(=N/n1c2ccccc2c2ccccc21)/c1ccco1,-5,1.7*,0.8,93,.,4
CCN1CSC(=S)N(Cc2ccc(OC)cc2)C1,-3,-12*,.,105,.,.
CCc1ccc(CNc2ccc(N3CCN(C(C)=O)CC3)cc2)cc1,57*,90,.,121,107,-6
Cc1ccc(Cl)cc1N1CCN(C(=O)c2ccc(NS(=O)(=O)c3c(C)noc3C)cc2)CC1,2,84,0.9,58,81,-56
COC(=O)C1=C(C)N(c2ccc(C(=O)OC)cc2)C(=O)C1,-9,125,0.9,80,84,-5
Cc1[nH]n2c(=O)cc(C(C)(C)C)nc2c1-c1ccccc1,-2,107,2*,63,75,7
Cc1cc(C(F)(F)F)c2c(N)c(C(=O)c3ccc(Cl)s3)sc2n1,.,.,.,69,.,.
CCCn1c(CN2CCN(c3cccc(Cl)c3)CC2)nc2c1c(=O)n(C)c(=O)n2C,0,100,1,86,.,135*
CCCCS(=O)(=O)/C=C\C1C2C=CC(C2)C1S(=O)(=O)CCCC (stereo unspecified),-2,108,0.8,96,.,-17
N#C/C(=C\c1ccc(O)c(O)c1)C(=O)NCCCc1ccccc1,68*,83,0.4,109,87,40
COC(=O)CSc1nc2ccccc2o1,.,62,1,.,97,.
C=CCSC1=N/C(=C\c2ccc3c(c2)OCO3)C(=O)S1,-4,81,0.9,67,94,-2
O=C(O)c1cc(N2C(=O)c3ccccc3C2=O)cc(N2C(=O)c3ccccc3C2=O)c1,.,.,.,64,.,.
CCOC(=O)Cn1nnnc1CN(Cc1ccc(OC)cc1)Cc1cc2cc(C)ccc2[nH]c1=O,-1,100,0.9,77,39*,1
